Source: PubChem BioAssay (NCATS)
Inconclusive results are not listed. The source made the active and inactive calls. Calls come from the whole dose curve; as a rule, active = well fitted inhibition curve with a large enough effect; inconclusive = small, poorly fitted or top-dose-only effect; inactive = no such curve, though single readings can be large or run the other way.

Experiment: qHTS for Inhibitors of the Aldehyde Dehydrogenase Family (ALDH1A2, ALDH1A3, ALDH2, ALDH3A1) (AID 2061307); note: nearly all actives have a fitted effect of over 50% in size; for Potency: test system not described further here
Settings: ALDH inhibition qHTS; series mostly up to 50.3 µM
Potency is the fitted concentration of half-maximal effect.

| Compound | Potency |
| --- | --- |
| O=C(Nc1nc(-c2ccccc2)cs1)c1ccncc1NS(=O)(=O)c1ccc(Cl)cc1 | 25.2 µM (active) |
| Cc1ccc(N[S+](=O)([O-])c2cc3c(cc2Cl)NC(=O)CO3)cc1Br | 10.1 µM (active) |
| Cc1ccc(S(=O)(=O)Nc2cc(C(F)(F)F)ccc2C(=O)Nc2nc(-c3ccccc3)cs2)cc1 | 0.355 µM (active) |
| C/C(=C\c1cccc(C(F)(F)F)c1)C1Nc2cccc3cccc(c23)N1 | inactive |
| Cc1csc(CN(C)c2ncnc3ccc(-c4ccc5c(c4)OCO5)cc23)n1 | 0.201 µM (active) |
| CC(=O)Nc1sc2c(c1-c1nc3ccccc3s1)CN(C(C)C)C2 | inactive |
| CC(C)(Nc1nc(-c2ccccc2C(F)(F)F)nc2ccccc12)c1ccc(-c2cccc(C(F)(F)F)c2)cc1 | inactive |
| CNC(=O)C1CCN(c2nc(-c3ccc(Br)cc3)cs2)CC1 | 12.6 µM (active) |
| c1csc(CNc2ccc(N3CCOCC3)cc2)c1 | inactive |
